Yeast superoxide: reduction of superoxide in aged yeast, primary screen, HTS | S. cerevisiae aged cells, superoxide DHE fluorescence; active compounds read low | superoxide response (% of plate mean), % at 10 µM | 330,000 tested, 0.18% active | AID 2690, 2010;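 active means superoxide response under a set limit, about three screen SD below normal, cut at about 65% in these data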;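 further: yeast aged for seven days with compound at 30 °C before DHE staining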
NR3A LBD binder: binders of NR3A ligand-binding domain, primary screen, biophysical, differential scanning fluorimetry, uHTS. Glutamate receptor ionotropic, NMDA 3A (GRIN3A) ligand-binding domain. NR3A LBD differential scanning fluorimetry, Tm shift; 0% = protein alone, 100% = glycine-bound protein. Tm shift relative to glycine control, % at 25 µM. 340,000 tested, 2.5% active;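 active means melting temperature shift of at least 10% of the positive control shift, at one fixed dose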
UBC13 inh: UBC13 polyubiquitin chain formation inhibitors, primary screen, biochemical, TR-FRET, uHTS; Ubiquitin-conjugating enzyme E2 N (Homo sapiens), P61088; inhibition, % at 20 µM; 330,000 tested, 0.47% active; in the data active means inhibition above about 45%, passing the limit was not always enough
Target sequence (P61088 whole entry, looked up): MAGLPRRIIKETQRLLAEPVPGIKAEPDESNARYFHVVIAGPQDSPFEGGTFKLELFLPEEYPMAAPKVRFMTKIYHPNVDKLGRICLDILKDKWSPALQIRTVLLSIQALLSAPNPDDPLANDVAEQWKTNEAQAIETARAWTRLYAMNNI
NALP1 yeast inh: NALP1 inflammasome inhibitors in reconstituted yeast, colorimetric, S. cerevisiae, triplicate retest; S. cerevisiae NALP1/ASC/caspase-1 growth, X-gal OD620, 72 h; 280,000 tested, 0.61% active; inhibition, % at 10 µM; in the data active means inhibition mostly above about 24%, no sharp cut-off; inactive means mostly below about 32%
dFosB act-1: activators of delta FosB homodimer, primary screen, biochemical, fluorescence polarization, TAMRA-CDK5 oligo, single point. AID 493131, 2011. purified delta FosB; percent of positive-control signal above neutral wells. activation, % at 25 µM. 340,000 tested, 0.99% active. Protein FosB (Mus musculus), P13346;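 active means mean activation above about 17%, with every replicate also reaching it, limit read from the data, passing the limit was not always enough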
Target sequence (P13346 whole entry, looked up): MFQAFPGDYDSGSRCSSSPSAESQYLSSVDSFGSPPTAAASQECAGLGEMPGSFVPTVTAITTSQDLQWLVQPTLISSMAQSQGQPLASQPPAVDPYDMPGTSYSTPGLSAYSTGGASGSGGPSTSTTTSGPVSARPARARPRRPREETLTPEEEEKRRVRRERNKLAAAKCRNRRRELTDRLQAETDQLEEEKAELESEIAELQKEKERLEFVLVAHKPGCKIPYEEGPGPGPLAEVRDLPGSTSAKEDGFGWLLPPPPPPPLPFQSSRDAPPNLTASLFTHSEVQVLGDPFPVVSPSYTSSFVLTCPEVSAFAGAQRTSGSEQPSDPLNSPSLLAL
dFosB act-2: activators of mouse delta FosB DNA binding, confirmation, biochemical, fluorescence polarization, TAMRA-CDK5 oligo, cherry-picked samples. purified delta FosB; normalised: neutral wells 0, positive control 100. shares compounds with dFosB act-1. 2,400 tested, under 10 active. activation, % at 24.9 µM;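 active means highest replicate activation at or above 34% and every replicate reaching that threshold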;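 further: higher polarization means more probe DNA bound by delta FosB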
A number is an active result. This is a sample that favours compounds with a hit; in the whole collection about 4.3% have one here.

What do the screens show for `CC(=O)c1cccc(CN2CCCC(CCC(=O)NCc3ccc(C)o3)C2)c1` (configuration not stated)?
Yeast superoxide: inactive; NR3A LBD binder: inactive; UBC13 inh: inactive; NALP1 yeast inh: inactive; dFosB act-1: inactive

How did Cc1ccc(/C=C/c2nc3ccccc3c(=O)[nH]2)cc1 do in these assays?
Yeast superoxide: inactive; NR3A LBD binder: inactive; UBC13 inh: inactive; NALP1 yeast inh: inactive; dFosB act-1: inactive

Results for COc1ccc(OCC(=O)N2CCN(C(=O)c3ccccc3)CC2)cc1 ?
Yeast superoxide: inactive; NR3A LBD binder: inactive; UBC13 inh: inactive; NALP1 yeast inh: inactive; dFosB act-1: inactive

Results for COc1ccc(Nc2nnc(SCC(=O)/C=C3/N(C)c4ccccc4C3(C)C)s2)cc1 ?
Yeast superoxide: inactive; NR3A LBD binder: inactive; UBC13 inh: inactive; NALP1 yeast inh: inactive; dFosB act-1: 43; dFosB act-2: inactive

How did O=c1[nH]c2ccccc2nc1/C=C/c1ccc(F)cc1 do in these assays?
Yeast superoxide: inactive; NR3A LBD binder: inactive; UBC13 inh: inactive; NALP1 yeast inh: inactive; dFosB act-1: inactive

How did O=C(C[C@H]1C/C=C\CC[C@@H](Cc2ccc(F)cc2)C(=O)O[C@@H](c2ccccc2)CNC1=O)N[C@@H](CO)Cc1ccccc1 do in these assays?
Yeast superoxide: inactive; NR3A LBD binder: inactive; UBC13 inh: inactive; dFosB act-1: 116; dFosB act-2: inactive

Results for COc1ccc(C(=O)Nc2ccc(/C(C)=N/NC(=O)c3ccncc3)cc2)cc1 ?
Yeast superoxide: inactive; UBC13 inh: inactive; NALP1 yeast inh: inactive; dFosB act-1: 39.8; dFosB act-2: inactive

Results for O=[N+]([O-])c1ccc(CNc2ccc(Cl)cc2)s1 ?
Yeast superoxide: inactive; NR3A LBD binder: inactive; UBC13 inh: inactive; dFosB act-1: inactive

Results for CCOCCCN(C)C1CCN(S(=O)(=O)c2csc(C(N)=O)c2)CC1 ?
Yeast superoxide: inactive; NR3A LBD binder: inactive; UBC13 inh: inactive; NALP1 yeast inh: inactive; dFosB act-1: inactive

How did COc1ccc(/C=C(\C#N)C(=O)OCC(=O)NCc2ccccc2OC)cc1 do in these assays?
Yeast superoxide: inactive; NR3A LBD binder: inactive; UBC13 inh: inactive; dFosB act-1: 31; dFosB act-2: inactive

What do the screens show for `COc1cccc(OCCNC(=O)Nc2cc(F)c(F)cc2Cl)c1`?
Yeast superoxide: inactive; NR3A LBD binder: inactive; UBC13 inh: inactive; NALP1 yeast inh: inactive; dFosB act-1: 74.2; dFosB act-2: inactive

Results for CC[C@@]1(C(=O)OC)N[C@H](CN(C)S(=O)(=O)c2ccc(OC)cc2)[C@@H]2C(=O)N(C)C(=O)[C@@H]21 ?
Yeast superoxide: inactive; NR3A LBD binder: inactive; UBC13 inh: inactive; dFosB act-1: inactive

How did Cc1cccn2c(=O)c3cc(C(=O)NCCc4ccccc4)c(=N)n(Cc4ccco4)c3nc12 do in these assays?
Yeast superoxide: inactive; NR3A LBD binder: inactive; UBC13 inh: inactive; NALP1 yeast inh: inactive; dFosB act-1: inactive

Results for O=c1[nH]cnc2c1sc1nc(C(F)F)cc(-c3ccccc3)c12 ?
Yeast superoxide: inactive; NR3A LBD binder: inactive; UBC13 inh: inactive; dFosB act-1: 32.4; dFosB act-2: inactive

Results for COc1cc(C(=O)NCc2ccccc2)ccc1OC(F)F ?
Yeast superoxide: inactive; NR3A LBD binder: inactive; UBC13 inh: inactive; NALP1 yeast inh: inactive; dFosB act-1: inactive

Results for Clc1ccc(Cn2cc(/C=N/n3cnnc3)c3ccccc32)c(Cl)c1 ?
Yeast superoxide: inactive; NR3A LBD binder: inactive; UBC13 inh: inactive; NALP1 yeast inh: inactive; dFosB act-1: 25; dFosB act-2: inactive

What do the screens show for `O=C(CSc1nc(C2CC2)nc2ccccc12)Nc1ccccc1Cl`?
Yeast superoxide: inactive; NR3A LBD binder: inactive; UBC13 inh: inactive; NALP1 yeast inh: inactive; dFosB act-1: 30.8; dFosB act-2: inactive

Results for CCN(CC)S(=O)(=O)c1ccc(N2CCOCC2)c(NC(=O)Cc2ccc(Cl)cc2)c1 ?
Yeast superoxide: inactive; NR3A LBD binder: inactive; UBC13 inh: inactive; NALP1 yeast inh: inactive; dFosB act-1: inactive

Results for CC(=O)c1c(C)[nH]c(C(=O)OCC(=O)N2CCc3ccccc32)c1C ?
Yeast superoxide: inactive; NR3A LBD binder: inactive; UBC13 inh: inactive; NALP1 yeast inh: inactive; dFosB act-1: 28.8; dFosB act-2: inactive

Results for Cc1cccc(NC(=O)[C@@H]2CCCN2C(=O)OC(C)(C)C)c1C ?
Yeast superoxide: inactive; NR3A LBD binder: inactive; UBC13 inh: inactive; NALP1 yeast inh: inactive; dFosB act-1: inactive

Results for O=C(COc1ccc(Cl)cc1Cl)c1ccc[nH]1 ?
Yeast superoxide: inactive; NR3A LBD binder: inactive; UBC13 inh: inactive; NALP1 yeast inh: inactive; dFosB act-1: inactive

How did CC(=O)c1ccc(NC(=O)CN(c2c(C)cccc2C)S(C)(=O)=O)cc1 do in these assays?
Yeast superoxide: inactive; NR3A LBD binder: inactive; UBC13 inh: inactive; NALP1 yeast inh: inactive; dFosB act-1: inactive

How did COc1ccc(NC(=O)NNC(=O)COc2ccc3cc(Br)ccc3c2)cc1OC do in these assays?
Yeast superoxide: inactive; NR3A LBD binder: inactive; UBC13 inh: inactive; NALP1 yeast inh: 30; dFosB act-1: 144; dFosB act-2: inactive

How did Cc1cc(C(=O)N2CCN(S(=O)(=O)c3ccccc3F)CC2)c(C)o1 do in these assays?
Yeast superoxide: inactive; NR3A LBD binder: inactive; UBC13 inh: inactive; NALP1 yeast inh: inactive; dFosB act-1: inactive

What do the screens show for `CC(C)C[C@@H](CN1CCCC1CN1C(=S)NC[C@@H]1Cc1ccc(O)cc1)N1C[C@H](Cc2ccccc2)N(CC2CCCCC2)C1=S` (some centres not stated)?
NR3A LBD binder: inactive; dFosB act-1: 52; dFosB act-2: inactive

How did O=C(Cn1cc(C(=O)C2CC2)c2ccccc21)NCc1ccc2c(c1)OCO2 do in these assays?
Yeast superoxide: inactive; NR3A LBD binder: inactive; UBC13 inh: inactive; NALP1 yeast inh: inactive; dFosB act-1: 22.1; dFosB act-2: inactive

What do the screens show for `Cc1cccc(NS(=O)(=O)c2ccc(C(=O)N3CCC3)cc2)c1C`?
Yeast superoxide: inactive; NR3A LBD binder: inactive; UBC13 inh: inactive; dFosB act-1: inactive

Results for COc1cccc(NS(=O)(=O)CC23CCC(CC2=O)C3(C)C)c1 (configuration not stated) ?
Yeast superoxide: inactive; NR3A LBD binder: inactive; UBC13 inh: inactive; NALP1 yeast inh: inactive; dFosB act-1: inactive

How did Cn1cccc1/C=C1\SC(=Nc2ccc(O)cc2)NC1=O do in these assays?
Yeast superoxide: inactive; NR3A LBD binder: inactive; UBC13 inh: inactive; NALP1 yeast inh: inactive; dFosB act-1: inactive
